In PMC7862700, “An all-to-all approach to the identification of sequence-specific readers for epigenetic DNA modifications on cytosine” one finds binding signal data, which are given here for one sequence.

Assay in all cases: DAPPL (digital affinity profiling via proximity ligation, sequencing); 10 mM Tris-HCl pH 7.5, 50 mM NaCl, 1 mM DTT, 4% glycerol, room temperature, 30 min; GST-TFs on glutathione beads, 16-mer random dsDNA library, 0.1% formaldehyde crosslink after washing; high values mean tight binding
In one assay the target is T1, FLI1 (Homo sapiens, UniProt Q01543 1-452).
T1 sequence: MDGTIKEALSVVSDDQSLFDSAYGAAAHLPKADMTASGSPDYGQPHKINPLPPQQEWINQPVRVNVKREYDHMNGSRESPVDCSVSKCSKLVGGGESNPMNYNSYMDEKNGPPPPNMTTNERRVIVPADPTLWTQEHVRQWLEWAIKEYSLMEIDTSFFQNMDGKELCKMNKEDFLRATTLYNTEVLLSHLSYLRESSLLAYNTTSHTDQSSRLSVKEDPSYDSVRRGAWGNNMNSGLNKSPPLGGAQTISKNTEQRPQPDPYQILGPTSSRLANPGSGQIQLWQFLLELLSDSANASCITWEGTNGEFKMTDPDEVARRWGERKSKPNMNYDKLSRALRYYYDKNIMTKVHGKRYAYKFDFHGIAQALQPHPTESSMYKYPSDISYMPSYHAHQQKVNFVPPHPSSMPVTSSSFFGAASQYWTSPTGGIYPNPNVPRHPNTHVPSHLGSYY
To be noted: protein: recombinant; tags: N-terminal GST; dsDNA, one strand shown. In a few lines: (§1)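 Pools were built from human transcription factors expressed in yeast as GST fusions, captured on glutathione beads and DNA-barcoded, along with a tag-only sample. Incubation with 200 nmole of a 16-mer random double-stranded DNA library lasted 30 min at room temperature in Tris/NaCl/DTT/glycerol buffer, and was followed by washing, 0.1% formaldehyde crosslinking, proximity ligation, PCR amplification and Illumina NextSeq500 sequencing. Binding signal is the quotient of each hexamer's read frequency for a factor and its frequency for the tag-only sample.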

Another assay concerns the target T2, ELK1 (Homo sapiens, UniProt P19419 1-428).
T2 sequence: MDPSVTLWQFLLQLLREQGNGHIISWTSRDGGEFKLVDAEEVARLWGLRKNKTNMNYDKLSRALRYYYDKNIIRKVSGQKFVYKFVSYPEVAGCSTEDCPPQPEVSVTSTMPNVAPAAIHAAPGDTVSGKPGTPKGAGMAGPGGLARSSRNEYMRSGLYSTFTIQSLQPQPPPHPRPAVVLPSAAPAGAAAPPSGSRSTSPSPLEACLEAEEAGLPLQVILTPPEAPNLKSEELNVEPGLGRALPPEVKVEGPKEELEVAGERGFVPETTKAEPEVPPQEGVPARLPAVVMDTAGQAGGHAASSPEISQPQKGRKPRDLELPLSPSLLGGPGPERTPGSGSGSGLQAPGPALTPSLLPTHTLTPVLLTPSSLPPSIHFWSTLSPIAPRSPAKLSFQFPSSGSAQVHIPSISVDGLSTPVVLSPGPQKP
To be noted: protein: recombinant; tags: N-terminal GST; dsDNA, one strand shown. In a few lines: as §1

The next assay has as its target T3, GABPA (Homo sapiens, UniProt Q06546 1-454).
T3 sequence: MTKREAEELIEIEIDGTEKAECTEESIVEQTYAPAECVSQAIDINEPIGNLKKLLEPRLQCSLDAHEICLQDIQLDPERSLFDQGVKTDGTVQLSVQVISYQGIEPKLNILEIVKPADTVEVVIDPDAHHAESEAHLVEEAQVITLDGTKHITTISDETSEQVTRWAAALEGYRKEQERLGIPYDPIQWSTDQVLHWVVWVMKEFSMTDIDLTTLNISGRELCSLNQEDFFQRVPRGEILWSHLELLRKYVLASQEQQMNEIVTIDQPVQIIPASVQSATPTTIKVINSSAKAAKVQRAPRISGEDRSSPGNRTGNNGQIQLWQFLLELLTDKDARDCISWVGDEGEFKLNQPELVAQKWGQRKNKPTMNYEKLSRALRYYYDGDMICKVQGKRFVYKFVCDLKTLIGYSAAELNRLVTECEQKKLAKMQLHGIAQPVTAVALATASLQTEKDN
Particulars: protein: recombinant; tags: N-terminal GST; dsDNA, one strand shown. The method, boiled down:
as §1

For a further assay, the target named is T4, ERG (Homo sapiens, UniProt P11308 1-479).
T4 sequence: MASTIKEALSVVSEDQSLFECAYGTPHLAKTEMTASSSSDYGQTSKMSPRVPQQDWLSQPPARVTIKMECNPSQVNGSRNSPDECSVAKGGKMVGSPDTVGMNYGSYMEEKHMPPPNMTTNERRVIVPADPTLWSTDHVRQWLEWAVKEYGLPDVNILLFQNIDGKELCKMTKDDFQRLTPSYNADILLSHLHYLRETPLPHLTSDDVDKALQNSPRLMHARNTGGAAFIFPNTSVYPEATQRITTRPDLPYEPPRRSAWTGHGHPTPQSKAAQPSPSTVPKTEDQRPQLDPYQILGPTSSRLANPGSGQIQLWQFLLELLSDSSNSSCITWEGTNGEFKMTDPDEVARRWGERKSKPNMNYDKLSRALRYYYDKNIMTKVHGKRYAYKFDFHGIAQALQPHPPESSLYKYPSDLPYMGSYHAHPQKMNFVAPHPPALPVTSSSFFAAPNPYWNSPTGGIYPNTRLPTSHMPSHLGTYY
Particulars: protein: recombinant; tags: N-terminal GST; dsDNA, one strand shown. In a few lines:
as §1

For the next assay, the target named is ELF1 (Homo sapiens, UniProt P32519 1-619). To be noted: protein: recombinant; tags: N-terminal GST; dsDNA, one strand shown. In a few lines:
as §1

The target in the next assay is T5, EHF (Homo sapiens, UniProt Q9NZC4 1-300).
T5 sequence: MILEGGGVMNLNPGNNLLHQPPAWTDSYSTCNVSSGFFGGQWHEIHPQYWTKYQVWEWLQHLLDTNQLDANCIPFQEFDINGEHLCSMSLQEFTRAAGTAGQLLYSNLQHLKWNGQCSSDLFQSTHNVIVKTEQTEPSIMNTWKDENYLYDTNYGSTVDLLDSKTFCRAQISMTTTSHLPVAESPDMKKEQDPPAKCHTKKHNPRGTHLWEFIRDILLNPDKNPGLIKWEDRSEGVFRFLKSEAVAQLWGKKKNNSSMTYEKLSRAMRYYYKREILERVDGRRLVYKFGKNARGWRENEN
Particulars: protein: recombinant; tags: N-terminal GST; dsDNA, one strand shown. In a few lines:
as §1

In a further assay the target is SPI1 (Homo sapiens, UniProt P17947 1-270). To be noted: protein: recombinant; tags: N-terminal GST; dsDNA, one strand shown. The method, boiled down:
as §1

The target in another assay is SPIB (Homo sapiens, UniProt Q01892 1-262). To be noted: protein: recombinant; tags: N-terminal GST; dsDNA, one strand shown. In a few lines: as §1
Sequence of SPIB (Q01892 whole entry): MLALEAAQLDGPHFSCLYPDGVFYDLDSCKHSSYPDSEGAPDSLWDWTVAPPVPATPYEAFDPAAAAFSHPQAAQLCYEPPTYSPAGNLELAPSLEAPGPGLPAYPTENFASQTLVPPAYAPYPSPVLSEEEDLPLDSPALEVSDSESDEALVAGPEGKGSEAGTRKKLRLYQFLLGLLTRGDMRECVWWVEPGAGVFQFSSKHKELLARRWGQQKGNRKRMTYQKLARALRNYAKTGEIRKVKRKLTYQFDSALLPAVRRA
In the next assay the target is T6, ELK3 (Homo sapiens, UniProt P41970 1-407).
T6 sequence: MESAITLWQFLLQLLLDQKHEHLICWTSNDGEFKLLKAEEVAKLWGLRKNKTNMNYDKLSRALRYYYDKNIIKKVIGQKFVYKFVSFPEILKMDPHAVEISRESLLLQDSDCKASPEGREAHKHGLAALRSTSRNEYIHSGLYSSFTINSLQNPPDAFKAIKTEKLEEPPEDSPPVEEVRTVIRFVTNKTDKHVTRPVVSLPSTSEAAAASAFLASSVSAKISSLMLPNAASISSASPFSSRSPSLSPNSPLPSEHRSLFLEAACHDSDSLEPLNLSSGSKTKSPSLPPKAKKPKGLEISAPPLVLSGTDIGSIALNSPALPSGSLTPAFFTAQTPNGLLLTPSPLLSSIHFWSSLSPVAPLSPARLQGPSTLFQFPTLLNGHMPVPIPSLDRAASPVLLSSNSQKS
Particulars: protein: recombinant; tags: N-terminal GST; dsDNA, one strand shown. In a few lines: as §1

For another assay, the target named is T7, FEV (Homo sapiens, UniProt Q99581 1-238).
T7 sequence: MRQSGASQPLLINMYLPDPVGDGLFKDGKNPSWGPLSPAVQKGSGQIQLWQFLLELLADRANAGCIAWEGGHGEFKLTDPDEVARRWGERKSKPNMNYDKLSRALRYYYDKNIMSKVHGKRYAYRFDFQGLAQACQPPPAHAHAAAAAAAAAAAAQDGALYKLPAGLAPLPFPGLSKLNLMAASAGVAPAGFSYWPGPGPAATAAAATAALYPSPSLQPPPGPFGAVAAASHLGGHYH
Particulars: protein: recombinant; tags: N-terminal GST; dsDNA, one strand shown. The method, boiled down: as §1

The target in a further assay is ETV5 (Homo sapiens, UniProt P41161 1-510). Particulars: protein: recombinant; tags: N-terminal GST; dsDNA, one strand shown. In a few lines: as §1
Sequence of ETV5 (P41161 whole entry): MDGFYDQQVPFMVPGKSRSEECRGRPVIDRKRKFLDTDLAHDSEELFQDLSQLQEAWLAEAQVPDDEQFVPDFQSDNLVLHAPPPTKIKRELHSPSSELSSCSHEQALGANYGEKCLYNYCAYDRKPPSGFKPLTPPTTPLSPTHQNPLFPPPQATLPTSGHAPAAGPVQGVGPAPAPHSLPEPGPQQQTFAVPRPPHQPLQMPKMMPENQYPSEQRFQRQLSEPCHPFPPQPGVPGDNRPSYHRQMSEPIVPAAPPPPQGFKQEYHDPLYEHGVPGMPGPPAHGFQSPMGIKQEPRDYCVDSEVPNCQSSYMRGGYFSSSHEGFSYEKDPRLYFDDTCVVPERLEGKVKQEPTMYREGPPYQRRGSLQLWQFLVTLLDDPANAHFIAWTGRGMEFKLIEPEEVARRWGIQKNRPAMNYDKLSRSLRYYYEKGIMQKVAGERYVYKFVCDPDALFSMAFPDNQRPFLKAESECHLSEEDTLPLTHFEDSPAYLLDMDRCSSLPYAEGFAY
The target of the next assay is HSF1 (Homo sapiens, UniProt Q00613 1-529). To be noted: protein: recombinant; tags: N-terminal GST; chain copies: 3; dsDNA, one strand shown. The method, boiled down: as §1
Sequence of HSF1 (Q00613 whole entry): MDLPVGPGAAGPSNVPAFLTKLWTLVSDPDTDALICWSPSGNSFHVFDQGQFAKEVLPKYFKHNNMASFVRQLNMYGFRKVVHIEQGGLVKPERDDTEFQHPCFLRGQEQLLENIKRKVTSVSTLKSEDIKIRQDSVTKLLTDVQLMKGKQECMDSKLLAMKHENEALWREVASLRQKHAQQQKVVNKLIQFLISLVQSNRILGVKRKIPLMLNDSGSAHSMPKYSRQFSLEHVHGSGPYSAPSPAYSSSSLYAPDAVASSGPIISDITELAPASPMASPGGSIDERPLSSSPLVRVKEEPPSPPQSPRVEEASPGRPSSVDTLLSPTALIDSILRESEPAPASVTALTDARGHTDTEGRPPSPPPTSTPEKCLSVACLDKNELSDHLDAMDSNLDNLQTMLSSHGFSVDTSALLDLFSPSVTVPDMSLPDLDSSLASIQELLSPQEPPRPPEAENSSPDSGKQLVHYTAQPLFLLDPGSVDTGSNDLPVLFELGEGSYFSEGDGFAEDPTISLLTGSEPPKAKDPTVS
A further assay addresses T8, SPIC (Homo sapiens, UniProt Q8N5J4 1-248).
T8 sequence: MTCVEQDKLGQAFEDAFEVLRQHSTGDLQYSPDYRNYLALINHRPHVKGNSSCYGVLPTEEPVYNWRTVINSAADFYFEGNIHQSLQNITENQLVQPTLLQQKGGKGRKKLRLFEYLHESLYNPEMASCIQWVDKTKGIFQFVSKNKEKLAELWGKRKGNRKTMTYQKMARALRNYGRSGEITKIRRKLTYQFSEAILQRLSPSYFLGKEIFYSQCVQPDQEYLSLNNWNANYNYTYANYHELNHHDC
To be noted: protein: recombinant; tags: N-terminal GST; dsDNA, one strand shown. In a few lines:
as §1

The target of the next assay is ELF4 (Homo sapiens, UniProt Q99607 1-663). Particulars: protein: recombinant; tags: N-terminal GST; dsDNA, one strand shown. The method, boiled down: as §1
Sequence of ELF4 (Q99607 whole entry): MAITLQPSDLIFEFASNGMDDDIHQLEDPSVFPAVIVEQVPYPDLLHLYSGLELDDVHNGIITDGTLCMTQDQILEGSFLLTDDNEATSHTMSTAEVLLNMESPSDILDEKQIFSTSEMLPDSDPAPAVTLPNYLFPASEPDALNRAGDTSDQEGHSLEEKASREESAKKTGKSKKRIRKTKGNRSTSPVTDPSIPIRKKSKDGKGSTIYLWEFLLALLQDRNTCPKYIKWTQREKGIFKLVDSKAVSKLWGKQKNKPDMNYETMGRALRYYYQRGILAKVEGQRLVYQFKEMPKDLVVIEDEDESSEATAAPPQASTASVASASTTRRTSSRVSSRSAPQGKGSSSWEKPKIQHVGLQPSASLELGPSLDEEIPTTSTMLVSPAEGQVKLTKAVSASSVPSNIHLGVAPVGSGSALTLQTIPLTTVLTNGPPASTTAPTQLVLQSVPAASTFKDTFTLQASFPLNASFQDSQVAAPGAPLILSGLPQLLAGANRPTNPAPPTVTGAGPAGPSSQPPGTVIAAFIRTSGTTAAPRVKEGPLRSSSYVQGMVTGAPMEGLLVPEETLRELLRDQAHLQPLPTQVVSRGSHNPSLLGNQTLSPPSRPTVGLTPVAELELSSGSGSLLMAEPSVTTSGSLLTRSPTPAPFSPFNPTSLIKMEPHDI
In the next assay the target is T9, ELK4 (Homo sapiens, UniProt P28324-2 1-405).
T9 sequence: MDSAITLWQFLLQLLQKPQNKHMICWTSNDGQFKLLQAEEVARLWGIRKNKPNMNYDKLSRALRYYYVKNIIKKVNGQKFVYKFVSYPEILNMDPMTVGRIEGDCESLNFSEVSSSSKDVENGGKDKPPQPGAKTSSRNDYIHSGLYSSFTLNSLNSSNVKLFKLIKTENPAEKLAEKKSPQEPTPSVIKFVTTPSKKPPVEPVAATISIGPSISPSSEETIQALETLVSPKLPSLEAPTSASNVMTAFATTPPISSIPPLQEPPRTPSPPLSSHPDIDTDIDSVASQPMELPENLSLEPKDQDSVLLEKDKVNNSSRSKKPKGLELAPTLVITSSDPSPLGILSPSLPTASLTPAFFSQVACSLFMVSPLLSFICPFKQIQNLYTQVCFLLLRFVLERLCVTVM
Particulars: protein: recombinant; tags: N-terminal GST; dsDNA, one strand shown. In a few lines: as §1

The target of the next assay is T10, ETV2 (Homo sapiens, UniProt O00321 1-342).
T10 sequence: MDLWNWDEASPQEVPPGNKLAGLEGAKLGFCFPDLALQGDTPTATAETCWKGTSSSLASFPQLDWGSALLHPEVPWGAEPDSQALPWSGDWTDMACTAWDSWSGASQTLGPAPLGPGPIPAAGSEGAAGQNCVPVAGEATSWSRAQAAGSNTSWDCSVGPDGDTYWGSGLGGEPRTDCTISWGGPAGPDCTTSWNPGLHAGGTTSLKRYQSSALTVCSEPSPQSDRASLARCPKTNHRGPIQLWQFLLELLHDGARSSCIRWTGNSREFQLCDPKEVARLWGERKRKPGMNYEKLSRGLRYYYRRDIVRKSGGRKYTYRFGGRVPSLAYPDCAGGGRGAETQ
To be noted: protein: recombinant; tags: N-terminal GST; dsDNA, one strand shown. In a few lines:
as §1

For another assay, the target named is T11, ELF3 (Homo sapiens, UniProt P78545 1-371).
T11 sequence: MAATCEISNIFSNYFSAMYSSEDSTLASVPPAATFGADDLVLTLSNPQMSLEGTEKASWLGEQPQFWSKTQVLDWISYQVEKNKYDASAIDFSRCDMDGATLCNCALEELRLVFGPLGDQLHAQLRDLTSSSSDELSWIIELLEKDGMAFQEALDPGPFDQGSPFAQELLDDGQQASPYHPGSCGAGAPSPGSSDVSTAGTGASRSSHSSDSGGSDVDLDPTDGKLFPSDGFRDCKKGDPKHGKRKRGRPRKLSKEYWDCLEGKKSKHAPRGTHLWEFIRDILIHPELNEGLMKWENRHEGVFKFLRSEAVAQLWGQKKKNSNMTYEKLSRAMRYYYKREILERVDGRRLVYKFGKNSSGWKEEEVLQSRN
To be noted: protein: recombinant; tags: N-terminal GST; dsDNA, one strand shown. In a few lines: as §1

For a further assay, the target named is CRX (Homo sapiens, UniProt O43186 1-299). Particulars: protein: recombinant; tags: N-terminal GST; dsDNA, one strand shown. The method, boiled down:
as §1

A further assay has as its target ETV1 (Homo sapiens, UniProt P50549 1-477). Particulars: protein: recombinant; tags: N-terminal GST; dsDNA, one strand shown. The method, boiled down: as §1

Sequence of ETV1 (P50549 whole entry): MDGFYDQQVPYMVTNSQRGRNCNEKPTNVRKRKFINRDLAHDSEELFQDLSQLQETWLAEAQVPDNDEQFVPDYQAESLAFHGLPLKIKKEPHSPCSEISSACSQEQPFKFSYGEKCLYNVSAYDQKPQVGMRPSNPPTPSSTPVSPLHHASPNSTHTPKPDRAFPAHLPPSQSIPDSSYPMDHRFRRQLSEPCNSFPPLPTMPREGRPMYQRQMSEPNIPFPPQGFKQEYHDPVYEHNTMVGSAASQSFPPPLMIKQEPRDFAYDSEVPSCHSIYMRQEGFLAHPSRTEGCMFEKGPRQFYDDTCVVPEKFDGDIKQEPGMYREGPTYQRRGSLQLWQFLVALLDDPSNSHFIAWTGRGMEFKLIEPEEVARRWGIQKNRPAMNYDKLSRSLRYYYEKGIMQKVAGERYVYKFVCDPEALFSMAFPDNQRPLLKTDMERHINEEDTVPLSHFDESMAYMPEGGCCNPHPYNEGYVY
Sequence of ELF1 (P32519 whole entry): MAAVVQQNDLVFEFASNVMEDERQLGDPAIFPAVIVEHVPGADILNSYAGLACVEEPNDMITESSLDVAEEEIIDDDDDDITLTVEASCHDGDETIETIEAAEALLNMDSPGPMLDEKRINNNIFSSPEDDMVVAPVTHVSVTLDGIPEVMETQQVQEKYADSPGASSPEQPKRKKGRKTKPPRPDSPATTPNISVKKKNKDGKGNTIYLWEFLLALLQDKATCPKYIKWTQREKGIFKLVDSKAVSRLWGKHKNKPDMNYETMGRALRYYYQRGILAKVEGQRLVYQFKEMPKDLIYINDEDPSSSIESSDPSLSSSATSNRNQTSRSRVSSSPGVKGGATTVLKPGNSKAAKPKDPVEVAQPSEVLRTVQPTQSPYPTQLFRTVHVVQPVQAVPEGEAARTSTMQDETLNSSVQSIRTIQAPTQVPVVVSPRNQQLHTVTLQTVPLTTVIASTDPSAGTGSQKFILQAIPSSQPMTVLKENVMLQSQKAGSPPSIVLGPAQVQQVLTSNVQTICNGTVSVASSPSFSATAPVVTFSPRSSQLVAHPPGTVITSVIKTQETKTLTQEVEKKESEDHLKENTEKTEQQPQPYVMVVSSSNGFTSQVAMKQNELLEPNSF
Sequence of CRX (O43186 whole entry): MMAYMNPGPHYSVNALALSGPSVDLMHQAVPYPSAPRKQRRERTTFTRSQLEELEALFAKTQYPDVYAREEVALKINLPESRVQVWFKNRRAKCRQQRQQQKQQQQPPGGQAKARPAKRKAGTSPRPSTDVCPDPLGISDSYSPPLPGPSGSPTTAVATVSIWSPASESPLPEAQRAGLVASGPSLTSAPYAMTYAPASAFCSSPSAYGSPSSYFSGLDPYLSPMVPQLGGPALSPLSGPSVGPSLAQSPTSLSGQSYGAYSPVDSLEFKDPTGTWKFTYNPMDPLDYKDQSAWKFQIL

GGATTT: the binding signal was 1.33 fold enrichment (6-mer frequency, TF over GST control) with FLI1; 1.25 fold enrichment (6-mer frequency, TF over GST control) with ELK1; 1.26 fold enrichment (6-mer frequency, TF over GST control) with GABPA; 1.34 fold enrichment (6-mer frequency, TF over GST control) with ERG; 1.23 fold enrichment (6-mer frequency, TF over GST control) in the assay with ELF1; 1.24 fold enrichment (6-mer frequency, TF over GST control) with EHF. Further, the binding signal with SPI1 is 1.22 fold enrichment (6-mer frequency, TF over GST control); in the assay with SPIB, 1.29 fold enrichment (6-mer frequency, TF over GST control); with ELK3, 1.48 fold enrichment (6-mer frequency, TF over GST control); with FEV, 2.01 fold enrichment (6-mer frequency, TF over GST control); in the assay with ETV5 it was 1.33 fold enrichment (6-mer frequency, TF over GST control); with HSF1, 1.62 fold enrichment (6-mer frequency, TF over GST control). For the same sequence, the binding signal with SPIC is 1.16 fold enrichment (6-mer frequency, TF over GST control); with ELF4, 1.26 fold enrichment (6-mer frequency, TF over GST control); with ELK4, 1.25 fold enrichment (6-mer frequency, TF over GST control); with ETV2, 1.27 fold enrichment (6-mer frequency, TF over GST control); with ELF3 it was 1.15 fold enrichment (6-mer frequency, TF over GST control); in the assay with CRX, 2.47 fold enrichment (6-mer frequency, TF over GST control). Also, the binding signal with ETV1 was 1.22 fold enrichment (6-mer frequency, TF over GST control).
